Active and inactive are the calls of the source. Unless noted, how the calls were made is not given here.
How the values were obtained:
[1] = compounds binding Alexa647 anti-His antibody – biochemical, small-molecule microarray, 635 nm fluorescence, artefact control for SMM control protein annotation, primary screen (AID 1128); conditions: higher = more signal;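 further: score merges feature fluorescence with signal-to-noise for each printed compound spot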
[2] = system: Human papillomavirus type 1a E7 protein (residues 1-88); assay: HPV1a E7 small-molecule binders, primary screen, biochemical, small-molecule microarray, residues 1-88, 635 nm (AID 1129); conditions: small-molecule microarray binding, fluorescence 635 nm; higher = more signal
[3] = target: Focal adhesion kinase 1 (Homo sapiens) (UniProt Q05397); assay: PTK2 protein binding on printed compound slides – biochemical, small-molecule microarray, 635/667 nm fluorescence, BSA, DTT, primary screen (AID 1130); conditions: 635 nm fluorescence, higher = more signal;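 further: composite of spot emission at 667 nm and signal to noise over triplicate slides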
[4] = system: Fibrinogen (Alexa647-labelled); assay: Alexa647-fibrinogen binding to printed small molecules – biochemical, small-molecule microarray, 635/667 nm fluorescence, artefact control for SMM control-protein annotation, profiling panel (AID 1131); conditions: fibrinogen-A647 binding fluorescence, higher = more signal;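 further: z-score merges 667 nm fluorescence with per-spot signal-to-noise over triplicate slides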
[5] = target: Follistatin (Homo sapiens) (UniProt P19883); assay: FST protein binding to printed compounds – biochemical, small-molecule microarray, 635/667 nm fluorescence, primary screen (AID 1132); conditions: 635 nm fluorescence, higher = more signal
[6] = target: Fibroblast growth factor 2 (Homo sapiens) (UniProt P09038); assay: basic fibroblast growth factor binding to printed compounds – biochemical, small-molecule microarray, 635/667 nm fluorescence, primary screen (AID 1133); conditions: FGF2, fluorescence 635/667, higher = more signal
[7] = JC-1 mitochondrial potential readout, lung cancer cells – cell-based, A549, JC-1 fluorescence, basal, 24 h, 100 nL, profiling panel (AID 1138); conditions: higher = more signal;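 further: A549 lung adenocarcinoma cells under basal conditions with no added stimulus; test concentration not given here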
[8] = system: Lefty1; assay: Lefty1 protein binding to printed compounds – biochemical, small-molecule microarray, 635/667 nm fluorescence, primary screen (AID 1139); conditions: fluorescence 635/667, higher = more signal
[9] = system: wheat germ agglutinin (Triticum aestivum), Alexa647-labelled; assay: Alexa647-WGA lectin binding to printed small molecules – biochemical, small-molecule microarray, 635/667 nm fluorescence, artefact control for SMM control-protein annotation, profiling panel (AID 1140); conditions: WGA-A647 binding, 635 nm fluorescence, higher = more signal;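 further: score merges 667 nm feature emission with signal to noise over triplicate slides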
[10] = target: Luciferin 4-monooxygenase (Photinus pyralis) (UniProt P08659); assay: inhibition of purified Photinus pyralis luciferase – biochemical, luminescence, purified enzyme, 2006 set, primary screen (AID 1141); conditions: purified firefly luciferase, SteadyGlo luminescence, 30 min; higher = more signal, called active from +8 up or from −8 down;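 further: cell-free assay with purified firefly luciferase at 100 ng per well in PBS; test concentration not given here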
[11] = system: Wnt5a (protein binding on small-molecule microarray); assay: small molecules binding Wnt5a protein – biophysical, small-molecule microarray, 635/667 nm fluorescence, primary screen (AID 1142); conditions: 635 nm fluorescence, higher = more signal;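 further: fluorescence read at 667 nm with signal to noise per printed feature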
[12] = ATP-based viability of Huh7 replicon cells – cell-based, CellTiter-Glo luminescence, basal, 48 h, cytotoxicity control for HCV replication inhibitor project, primary screen (AID 1143); conditions: higher = more signal, called active from +8 up or from −8 down;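 further: Huh7 hepatoma cells carrying a hepatitis C replication reporter with no stimulus; test concentration not given here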
[13] = Pseudomonas biofilm growth suppression – PAO1 strain, BacTiter-Glo luminescence, LB-PBS, primary screen (AID 1144); conditions: P. aeruginosa PAO1 biofilm, 12 h, higher = more signal
[14] = basal CRE-LacZ reporter activity in PC12 – cell-based, unstimulated, primary screen (AID 1145); conditions: no forskolin, luminescence, 4.5 h, higher = more signal, called active from +8 up or from −8 down
[15] = forskolin-driven CRE-LacZ activity in PC12 – cell-based, CRE-LacZ reporter, forskolin-stimulated, primary screen (AID 1146); conditions: luminescence, 4.5 h, higher = more signal, called active from +8 up or from −8 down;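 further: PC12 cells with 6xCRE LacZ reporter stimulated by forskolin 10 µM; beta-galactosidase reporter signal reflecting CREB driven transcription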
[16] = target: Streptavidin (Streptomyces avidinii) (UniProt P22629); assay: compounds binding control protein streptavidin – biophysical, small-molecule microarray, 635/667 nm fluorescence, artefact control for SMM compound annotation, primary screen (AID 1147); conditions: higher = more signal;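 further: signal reflects streptavidin binding to arrayed compounds as a control protein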
[17] = probe aInhba binding on compound microarray – biochemical, small-molecule microarray, 635/667 nm fluorescence, primary screen (AID 1148); conditions: higher = more signal;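 further: score merges 667nm spot fluorescence with signal-to-noise for antibody binding to printed compounds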
[18] = target: Torsin-1A (Homo sapiens) (UniProt O14656); assay: TOR1A wild-type binding on microarray – cell lysate, small-molecule microarray, lysate, 635/667 nm, primary screen (AID 1149); conditions: COS7 hTOR1A-WT lysate, 635 nm fluorescence, higher = more signal
[19] = target: Torsin-1A (Homo sapiens) (UniProt O14656); assay: torsin A mutant lysate binding on microarrays – cell lysate, small-molecule microarray, COS7 lysate, 635/667 nm fluorescence, primary screen (AID 1150); conditions: COS7 hTOR1A mutant lysate, 635 nm fluorescence, higher = more signal;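 further: score pools 667 nm emission and signal to noise measuring lysate protein binding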
[20] = system: Sonic hedgehog protein (Shh); assay: Sonic hedgehog microarray binding compounds – biochemical, small-molecule microarray, 635/667 nm fluorescence, primary screen (AID 1151); conditions: 635 nm fluorescence, higher = more signal;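 further: Shh protein binding to compounds spotted on small-molecule microarray slides; score combines spot fluorescence intensity with signal-to-noise across triplicate slides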

Chain of Streptavidin (Streptomyces avidinii) (P22629 whole entry, looked up): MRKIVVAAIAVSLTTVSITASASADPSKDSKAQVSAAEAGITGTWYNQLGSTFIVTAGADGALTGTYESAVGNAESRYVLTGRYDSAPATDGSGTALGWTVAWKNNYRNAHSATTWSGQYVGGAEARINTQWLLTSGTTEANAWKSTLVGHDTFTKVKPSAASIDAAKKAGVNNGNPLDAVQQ
Chain of Torsin-1A (Homo sapiens) (O14656 whole entry, looked up): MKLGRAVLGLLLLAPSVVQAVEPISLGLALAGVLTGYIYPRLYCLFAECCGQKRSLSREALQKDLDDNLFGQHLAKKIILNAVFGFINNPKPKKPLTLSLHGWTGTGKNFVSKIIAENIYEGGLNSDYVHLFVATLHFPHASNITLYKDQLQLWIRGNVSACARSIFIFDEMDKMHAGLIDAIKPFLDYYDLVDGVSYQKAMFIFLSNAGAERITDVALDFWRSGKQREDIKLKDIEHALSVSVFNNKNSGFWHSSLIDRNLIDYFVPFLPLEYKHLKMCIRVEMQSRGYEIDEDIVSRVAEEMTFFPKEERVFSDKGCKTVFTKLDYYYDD
Chain of Luciferin 4-monooxygenase (Photinus pyralis) (P08659 whole entry, looked up): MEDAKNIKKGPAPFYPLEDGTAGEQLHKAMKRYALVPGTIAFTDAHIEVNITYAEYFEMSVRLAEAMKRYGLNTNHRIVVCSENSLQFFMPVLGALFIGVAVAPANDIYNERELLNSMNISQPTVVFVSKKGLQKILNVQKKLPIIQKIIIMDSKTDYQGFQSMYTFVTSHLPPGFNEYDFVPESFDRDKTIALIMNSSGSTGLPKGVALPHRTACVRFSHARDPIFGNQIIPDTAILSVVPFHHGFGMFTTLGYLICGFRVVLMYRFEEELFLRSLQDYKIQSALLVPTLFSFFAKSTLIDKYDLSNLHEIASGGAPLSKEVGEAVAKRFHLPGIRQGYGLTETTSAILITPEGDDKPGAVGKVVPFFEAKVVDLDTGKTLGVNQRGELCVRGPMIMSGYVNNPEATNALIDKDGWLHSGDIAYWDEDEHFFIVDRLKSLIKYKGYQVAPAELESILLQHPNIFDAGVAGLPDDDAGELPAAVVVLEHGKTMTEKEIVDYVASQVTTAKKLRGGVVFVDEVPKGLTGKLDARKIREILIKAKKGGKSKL
Chain of Focal adhesion kinase 1 (Homo sapiens) (Q05397 whole entry, looked up): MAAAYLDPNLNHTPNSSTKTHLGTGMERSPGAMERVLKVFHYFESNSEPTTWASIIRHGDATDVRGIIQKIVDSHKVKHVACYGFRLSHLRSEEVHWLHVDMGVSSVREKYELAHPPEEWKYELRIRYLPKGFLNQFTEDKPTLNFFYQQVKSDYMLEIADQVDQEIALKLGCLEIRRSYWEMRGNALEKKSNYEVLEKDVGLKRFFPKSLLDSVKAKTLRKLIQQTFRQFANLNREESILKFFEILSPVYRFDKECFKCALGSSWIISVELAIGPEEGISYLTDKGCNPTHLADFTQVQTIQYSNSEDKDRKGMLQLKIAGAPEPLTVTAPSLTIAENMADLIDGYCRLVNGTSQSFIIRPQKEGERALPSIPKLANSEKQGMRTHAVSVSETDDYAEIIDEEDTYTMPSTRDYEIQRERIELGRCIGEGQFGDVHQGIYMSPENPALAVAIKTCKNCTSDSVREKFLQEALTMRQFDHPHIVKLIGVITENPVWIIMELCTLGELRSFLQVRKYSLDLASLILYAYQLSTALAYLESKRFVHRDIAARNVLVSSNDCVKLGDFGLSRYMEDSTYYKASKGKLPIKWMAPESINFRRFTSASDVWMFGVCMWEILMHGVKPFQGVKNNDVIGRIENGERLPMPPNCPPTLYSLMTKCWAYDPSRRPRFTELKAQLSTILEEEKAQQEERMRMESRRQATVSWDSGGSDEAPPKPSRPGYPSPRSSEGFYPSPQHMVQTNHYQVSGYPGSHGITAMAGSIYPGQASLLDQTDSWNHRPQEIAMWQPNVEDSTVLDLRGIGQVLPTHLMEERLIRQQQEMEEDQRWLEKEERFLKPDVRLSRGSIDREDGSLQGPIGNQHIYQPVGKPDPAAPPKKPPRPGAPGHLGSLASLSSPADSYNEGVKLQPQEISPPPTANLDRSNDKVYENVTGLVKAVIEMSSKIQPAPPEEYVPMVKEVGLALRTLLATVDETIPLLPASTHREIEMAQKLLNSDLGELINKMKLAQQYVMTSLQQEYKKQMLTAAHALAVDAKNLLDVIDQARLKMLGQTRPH
Chain of Fibroblast growth factor 2 (Homo sapiens) (P09038 whole entry, looked up): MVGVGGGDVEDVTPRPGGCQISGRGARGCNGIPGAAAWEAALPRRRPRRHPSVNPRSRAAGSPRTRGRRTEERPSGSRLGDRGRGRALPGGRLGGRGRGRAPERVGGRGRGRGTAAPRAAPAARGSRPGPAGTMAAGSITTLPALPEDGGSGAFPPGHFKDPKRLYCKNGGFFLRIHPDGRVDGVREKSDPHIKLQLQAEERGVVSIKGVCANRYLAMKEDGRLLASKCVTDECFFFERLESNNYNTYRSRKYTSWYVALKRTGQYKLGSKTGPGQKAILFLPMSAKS
Chain of Follistatin (Homo sapiens) (P19883 whole entry, looked up): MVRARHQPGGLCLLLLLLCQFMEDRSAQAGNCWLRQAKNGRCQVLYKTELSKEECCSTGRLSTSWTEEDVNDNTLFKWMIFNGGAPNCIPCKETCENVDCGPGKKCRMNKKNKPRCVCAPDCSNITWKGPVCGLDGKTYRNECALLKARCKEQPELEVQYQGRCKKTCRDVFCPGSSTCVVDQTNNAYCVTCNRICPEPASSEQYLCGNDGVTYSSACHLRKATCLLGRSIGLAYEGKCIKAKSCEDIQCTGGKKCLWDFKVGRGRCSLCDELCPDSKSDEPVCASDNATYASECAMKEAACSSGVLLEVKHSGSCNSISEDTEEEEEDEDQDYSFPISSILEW

SMILES: [N-]=[N+]=NCc1ccccc1C[C@@]1(C(=O)N2CCCCC2)N=C(c2ccc(OCCCO)cc2)O[C@@H]1c1ccccc1N=[N+]=[N-]
- composite z-score [1]: 1.4
- composite z-score [2]: 1.14
- composite z-score [3]: 0.759
- composite z-score [4]: 0.769
- composite z-score [5]: 0.249
- composite z-score [6]: 0.157
- z-score [7]: 1.25
- composite z-score [8]: -0.162
- composite z-score [9]: 0.885
- z-score [10]: -6.07 (inactive)
- composite z-score [11]: -0.269
- z-score [12]: -3.28 (inactive)
- z-score [13]: 1.48 (inactive)
- z-score [14]: 0.596 (inactive)
- z-score [15]: -1.16 (inactive)
- composite z-score [16]: 0.75
- composite z-score [17]: -0.209
- composite z-score [18]: 0.704
- composite z-score [19]: 0.826
- composite z-score [20]: 0.0369

SMILES: Cc1ccc(S[C@]2(C(=O)NCc3ccccc3)CC(=O)N(C(C)C)[C@@H]2c2ccc(CO)cc2I)cc1
- composite z-score [1]: 0.257
- composite z-score [2]: -0.0754
- composite z-score [3]: -0.19
- composite z-score [4]: -0.956
- composite z-score [5]: -0.289
- composite z-score [6]: -1.04
- z-score [7]: -0.224
- composite z-score [8]: -1.17
- composite z-score [9]: -0.0961
- z-score [10]: 0.667 (inactive)
- composite z-score [11]: 0.292
- z-score [12]: -1.11 (inactive)
- z-score [13]: 0.201 (inactive)
- z-score [14]: 0.208 (inactive)
- z-score [15]: 1.95 (inactive)
- composite z-score [16]: -0.505
- composite z-score [17]: 0.0028
- composite z-score [18]: -0.0397
- composite z-score [19]: -0.609
- composite z-score [20]: -1.37

SMILES: COCCOC(=O)N1C(=O)[C@@]2(c3cc(C#Cc4ccc(OC)cc4)ccc31)[C@H](C(=O)NC[C@H](O)c1ccccc1)[C@H]1C(=O)O[C@H](c3ccccc3)[C@H](c3ccccc3)N1[C@@H]2c1ccc(O)cc1
- composite z-score [1]: 0.933
- composite z-score [2]: 1.16
- composite z-score [3]: 0.33
- composite z-score [4]: 0.912
- composite z-score [5]: 1.16
- composite z-score [6]: 1.01
- z-score [7]: -1.47
- composite z-score [8]: 1.19
- composite z-score [9]: 0.666
- z-score [10]: 0.273 (inactive)
- composite z-score [11]: 0.317
- z-score [12]: -2.05 (inactive)
- z-score [13]: -0.392 (inactive)
- z-score [14]: -1.01 (inactive)
- z-score [15]: -1.19 (inactive)
- composite z-score [16]: 0.582
- composite z-score [17]: 0.0228
- composite z-score [18]: 0.772
- composite z-score [19]: 0.527
- composite z-score [20]: 1.73

SMILES: CN(C)CCCCNC(=O)[C@H]1C[C@H]2C(=O)N[C@@H](CCCCN(C)C)C(=O)N2[C@H]1c1cccc(OCCO)c1
- composite z-score [1]: 1.1
- composite z-score [2]: 0.603
- composite z-score [3]: 0.29
- composite z-score [4]: 0.877
- composite z-score [5]: 1.3
- composite z-score [6]: 1.23
- z-score [7]: -0.0557
- composite z-score [8]: 1.64
- composite z-score [9]: 1.02
- z-score [10]: 0.709 (inactive)
- composite z-score [11]: 0.83
- z-score [12]: 0.441 (inactive)
- z-score [13]: 0.251 (inactive)
- z-score [14]: -1.07 (inactive)
- z-score [15]: -0.535 (inactive)
- composite z-score [16]: 0.329
- composite z-score [17]: -0.305
- composite z-score [18]: 0.68
- composite z-score [19]: 0.86
- composite z-score [20]: 2.08

SMILES: C[N+](C)(C)CCCC[C@@H]1NC(=O)[C@@H]2C[C@H](C(=O)O)[C@H](c3ccc(O)cc3)N2C1=O
- composite z-score [1]: -0.613
- composite z-score [2]: -1.65
- composite z-score [3]: -0.975
- composite z-score [4]: -1.21
- composite z-score [5]: -0.493
- composite z-score [6]: -0.27
- z-score [7]: -0.264
- composite z-score [8]: 0.0501
- composite z-score [9]: 0.213
- z-score [10]: -0.516 (inactive)
- composite z-score [11]: -0.535
- z-score [12]: 0.462 (inactive)
- z-score [13]: -0.771 (inactive)
- z-score [14]: 0.0043 (inactive)
- z-score [15]: 0.563 (inactive)
- composite z-score [16]: -1.08
- composite z-score [17]: -0.103
- composite z-score [18]: -1.07
- composite z-score [19]: -0.909
- composite z-score [20]: -0.0334

Source: PubChem BioAssay
